PG9 binder: binders of HIV-1 gp120 antibody PG9, primary screen, biochemical, TR-FRET; HIV-1 gp120 / PG9 antibody interaction; TR-FRET gp120-PG9 antibody binding; inhibition, % at 6.7 µM; 0.43% of 360,000 active; AID 624416, 2012; in the data active = inhibition above about 8.5%
rCAG binder: binders of r(CAG) RNA repeats, primary screen, biochemical, fluorescence; r(CAG) RNA repeat, TO-PRO-1 dye displacement fluorescence; inhibition, % at 3 µM; 1.3% of 370,000 active; AID 651821, 2012;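 active = inhibition above the plate cutoff, the mean of all test compounds on that plate plus 3 SD, cut at about 35% in these data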;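 note: 0% = DMSO alone and 100% = 100 µM mitoxantrone as full dye displacement; higher means more dye released from RNA so lower well fluorescence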
Granule exo inh: LAMP-1 surface exposure blockers, TALL-104 cells – cell-based, flow cytometry, MLPCN library, primary screen | TALL-104 LAMP-1 surface exposure; cells stimulated with thapsigargin and PMA | inhibition, % at 10 µM | 0.66% of 360,000 active | AID 651702, 2012;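 active = inhibition above about 55%, limit read from the data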
ABCB6 inh 2: ABCB6 transporter inhibitors, primary screen, K562-ABCB6 cells, flow cytometry, MLPCN library. K562-ABCB6 porphyrin accumulation, 1 h; hits give low values. fluorescence ratio to DMSO, % at 10 µM. AID 602162, 2011. 0.19% of 360,000 active. ATP-binding cassette sub-family B member 6 (Homo sapiens), Q9NP58;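 active = fluorescence ratio to DMSO below 75%, the collection mean minus 3 SD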;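 note: signal is porphyrin accumulated inside mitochondria; 100% equals median channel fluorescence of DMSO control wells; lower ratio means ABCB6 inhibition with less porphyrin fluorescence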
Target sequence (Q9NP58 whole entry, looked up): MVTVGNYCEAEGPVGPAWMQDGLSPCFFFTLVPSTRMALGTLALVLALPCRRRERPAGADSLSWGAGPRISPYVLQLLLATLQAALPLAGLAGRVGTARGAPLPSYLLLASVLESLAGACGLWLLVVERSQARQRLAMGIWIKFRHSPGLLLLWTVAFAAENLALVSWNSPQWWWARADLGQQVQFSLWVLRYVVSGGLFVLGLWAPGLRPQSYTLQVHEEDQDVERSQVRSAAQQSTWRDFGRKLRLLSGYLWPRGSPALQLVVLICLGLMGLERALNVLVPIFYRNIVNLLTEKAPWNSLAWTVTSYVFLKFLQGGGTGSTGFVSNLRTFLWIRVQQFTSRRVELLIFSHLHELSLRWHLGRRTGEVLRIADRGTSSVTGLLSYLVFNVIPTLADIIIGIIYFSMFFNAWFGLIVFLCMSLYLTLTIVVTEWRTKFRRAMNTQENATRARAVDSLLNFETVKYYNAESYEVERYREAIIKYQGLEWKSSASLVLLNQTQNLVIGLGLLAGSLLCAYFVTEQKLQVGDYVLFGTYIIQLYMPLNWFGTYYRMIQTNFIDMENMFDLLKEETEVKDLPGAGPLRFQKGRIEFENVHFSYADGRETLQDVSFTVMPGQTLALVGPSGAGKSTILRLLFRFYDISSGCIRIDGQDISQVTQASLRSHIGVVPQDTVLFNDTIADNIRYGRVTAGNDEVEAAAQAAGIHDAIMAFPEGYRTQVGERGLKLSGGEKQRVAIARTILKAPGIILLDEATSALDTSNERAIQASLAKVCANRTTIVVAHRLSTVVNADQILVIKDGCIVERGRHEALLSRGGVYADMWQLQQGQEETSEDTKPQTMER
* marks the source's active call; other numbers are inactive results; x = no result shown. Hits are enriched below; roughly 2.5% of the tested compounds scored in any of these assays.

SMILES	PG9 binder	rCAG binder	Granule exo inh	ABCB6 inh 2
COc1ccc(CN2CCC(Cc3ccccc3)CC2)cc1OC	-1.0	-10.2	28.2	97.0
O=C(CCCN1C(=O)/C(=C\c2ccccc2)SC1=S)Nc1cccc(C(=O)O)c1	-2.1	66.0*	7.2	102.0
CN(C)c1nc(SCC(=O)Nc2ccc(Cl)c(Cl)c2)nc(N2CCOCC2)n1	1.9	4.2	73.9*	97.0
Cc1cccc(C2=N/C(=C\c3cccnc3)C(=O)O2)c1	-0.2	-0.7	3.4	68.0*
Cc1ccc(C(=O)N/C(=C\c2ccc3c(c2)OCO3)C(=O)Nc2ccc(C(=O)O)cc2)cc1	0.6	25.8	-0.8	99.0
Cc1ccc(Cl)cc1NC(=O)CSc1sc2c(O)cc(=O)[nH]c2c1C#N	0.3	35.2*	1.1	94.0
CCCCCC(=O)Nc1ccc(C2C(=O)c3ccccc3C2=O)cc1	-4.1	14.1	1.3	101.0
CSCCC(NC(=O)COc1ccccc1)C(=O)N1CCOCC1 (configuration not stated)	-2.1	-1.4	8.7	98.0
COc1ccc2ccccc2c1C1CC(=O)N2CN(C3CCCCC3)CSC2=C1C#N (configuration not stated)	-0.6	39.1*	10.4	134.0
CC(Oc1cccc(Cl)c1)C(=O)Nc1ccc(S(=O)(=O)NC2=NCCCCC2)cc1 (configuration not stated)	1.1	-3.8	-0.1	103.0
COc1ccc(S(=O)(=O)NC(=O)C2(C)CCN2C(=O)CCc2ccc(Cl)cc2Cl)cc1 (configuration not stated)	0.7	20.6	0.2	97.0
O=S(=O)(Nc1nc2ccccc2nc1Cl)c1ccc2ccccc2c1	2.8	48.8*	-2.3	97.0
CC(CN1CCN(Cc2ccccc2)CC1)c1ccccc1 (configuration not stated)	-0.8	-6.9	61.1*	101.0
COc1ccc(OC)c2c1C(=O)C(Cl)=C(Cl)C2=O	0.4	1.1	93.4*	116.0
COc1cc(-c2c(NC(=O)c3ccco3)oc3ccccc3c2=O)cc(OC)c1OC	-0.3	1.2	-0.8	95.0
O=C(CSc1ccc(F)cc1)NCCc1ccc(Cl)cc1	-0.6	-3.1	39.1	99.0
Cc1c(C(=O)Nc2c(F)cccc2F)sc2ncn(CC(=O)N3CCCCC3)c(=O)c12	-0.9	6.0	-9.7	99.0
COc1ccc(-c2cn[nH]c2-c2ccc(OCc3ccc(F)cc3)cc2O)cc1OC	-1.2	5.7	19.1	89.0
CC1(C)CC2(CCCN(CC(O)(c3ccccc3)c3ccccc3)C2)CCO1 (configuration not stated)	1.7	-8.0	14.8	93.0
Cc1ccc(C)c(OCc2cc(C(=O)N3CC[C@@H]4CCCC[C@H]4C3)no2)c1	-1.1	0.6	-4.8	99.0
COc1ccc(-c2nc3ccc(C)cn3c2NCc2ccccc2)cc1SC1CCCCC1	x	x	65.2*	117.0
CCCCCc1cc(=O)oc2c(C(CCN3CCCC(C)C3)c3ccc(N(C)C)cc3)c(OC)cc(OC)c12 (configuration not stated)	x	x	81.1*	90.0
O=S1(=O)N[C@H](c2ccccc2)COc2cc(Br)ccc21	0.9	1.7	x	x
O=[N+]([O-])c1ccc2c(c1)N([O-])C1(CCCCC1)[N+]2=O	-4.4	35.0*	x	x
O=C(O)CN1C(=O)/C(=C/c2cccc(Cl)c2)Oc2ccccc21	0.5	52.2*	2.8	99.0
SMILES	PG9 binder	rCAG binder	Granule exo inh	ABCB6 inh 2
COc1ccc(-c2cccc(NS(=O)(=O)c3cc([N+](=O)[O-])c(C)c([N+](=O)[O-])c3)c2)nn1	-1.0	56.9*	1.0	98.0
O=C1S/C(=C\c2ccc(O)c([N+](=O)[O-])c2)C(=O)N1Cc1cccc([N+](=O)[O-])c1	-2.9	7.7	12.5	95.0
O=C1CC(Cc2ccc(Cl)cc2)C(=O)N1c1ccccn1 (configuration not stated)	-0.8	-1.3	-1.0	73.0*
Cc1nc(COC(=O)c2cc(O)c3ccccc3c2O)cs1	-0.2	10.0	64.4*	99.0
COc1cccc(CNC(=O)c2cc3c(c(-c4cccc(-c5cccc(C#N)c5)c4)n2)[C@H](CCO)N(S(=O)C(C)(C)C)C3)c1 (some centres not stated)	0.4	12.4	5.6	100.0
Cc1ccc(C)c(NC(=S)NNc2ccc(F)cc2F)c1	-1.1	4.8	84.0*	105.0
COC(=O)[C@]12CCCCC=C1N(Cc1cccc3ccccc13)C(=O)[C@H](CC(=O)NCCC(C)C)C2	-1.4	6.3	-3.5	94.0
O=C(CSc1nc2nc(-c3cccs3)cc(C(F)(F)F)c2c(=O)[nH]1)Nc1c(F)c(F)c(F)c(F)c1F	0.1	13.0	19.0	97.0
C=C(C)COc1ccc(-c2n[nH]c(C)c2Oc2ccccc2OC)c(O)c1	-1.9	9.5	74.5*	95.0
